Results reported in PMC10812921, “Transcriptional Coactivator BOB1 (OBF1, OCA-B) Modulates the Specificity of DNA Recognition by the POU-Domain Factors OCT1 and OCT2 in a Monomeric Configuration”.

molecular target: POU1 (OCT1 POU domain) (human, UniProt P14859 260-458); experiment: EMSA-SELEX-seq; no BOB1; 20 mM Tris-HCl pH 7.6, 140 mM NaCl, 10% glycerol, 0.5 mM EDTA, 0.05% Triton X-100, 0.1 mg/mL BSA, 0.1 mg/mL poly(dI-dC), 5 mM DTT, room temperature, 20 min; high values mean tight binding; conditions: protein: recombinant; dsDNA, one strand shown
Procedure, shortened: (§1)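 Binding preference is the percentage of sequenced 8-mers matching a motif pattern. Tagged POU-domain proteins expressed in E. coli BL21 were purified under denaturing conditions and renatured. For binding, 30 ng protein met 300 ng of a PCR-amplified double-stranded random 35-nt library, with or without 28 ng coactivator protein, in 20 μL Tris–HCl pH 7.6 binding buffer for 20 min at RT. Complex bands were cut from native 6% PAGE, eluted and PCR-amplified over four rounds, then Illumina-sequenced.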

POU1 (OCT1 POU domain), sequence (P14859 260-458): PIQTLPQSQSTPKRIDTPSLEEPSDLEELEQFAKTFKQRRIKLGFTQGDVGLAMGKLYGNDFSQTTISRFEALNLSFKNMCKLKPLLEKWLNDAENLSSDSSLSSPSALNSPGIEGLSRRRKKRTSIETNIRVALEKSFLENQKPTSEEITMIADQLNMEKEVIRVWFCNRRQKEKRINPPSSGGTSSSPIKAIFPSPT

Sequence | binding signal
ACTTGAAC | 0.0183 % of ANNNNAAN 8-mers
AGAGCAAG | 0.0156 % of ANNNNAAN 8-mers
ACAGAAAG | 0.0297 % of ANNNNAAN 8-mers
ACCAAAAC | 0.0168 % of ANNNNAAN 8-mers
AAGGCAAG | 0.0328 % of ANNNNAAN 8-mers
AGTACAAT | 0.0416 % of ANNNNAAN 8-mers
AGGTTAAA | 0.0545 % of ANNNNAAN 8-mers
ATGTCAAT | 0.0828 % of ANNNNAAN 8-mers
AATGAAAG | 0.0751 % of ANNNNAAN 8-mers
AGAACAAG | 0.0221 % of ANNNNAAN 8-mers
ACATAAAC | 0.087 % of ANNNNAAN 8-mers
ACGACAAA | 0.0217 % of ANNNNAAN 8-mers
ACCGTAAG | 0.0191 % of ANNNNAAN 8-mers
AGAGAAAA | 0.0702 % of ANNNNAAN 8-mers
ATGCGAAA | 0.0835 % of ANNNNAAN 8-mers
ATCAGAAG | 0.0271 % of ANNNNAAN 8-mers
ACCCTAAT | 0.037 % of ANNNNAAN 8-mers
AACACAAC | 0.016 % of ANNNNAAN 8-mers
ACCTAAAA | 0.021 % of ANNNNAAN 8-mers
ATACTAAG | 0.045 % of ANNNNAAN 8-mers

Sequence | binding signal
ATCTAAAT | 0.172 % of ANNNNAAN 8-mers
AGCAAAAT | 0.102 % of ANNNNAAN 8-mers
AGGAAAAG | 0.1 % of ANNNNAAN 8-mers
ACTAGAAG | 0.0229 % of ANNNNAAN 8-mers
AAATCAAG | 0.098 % of ANNNNAAN 8-mers
AATTTAAA | 0.913 % of ANNNNAAN 8-mers
ATGCAAAC | 0.543 % of ANNNNAAN 8-mers
AGTCTAAC | 0.021 % of ANNNNAAN 8-mers
AACCAAAG | 0.0336 % of ANNNNAAN 8-mers
ATCGGAAT | 0.0717 % of ANNNNAAN 8-mers
AGCCAAAG | 0.0286 % of ANNNNAAN 8-mers
ATACCAAG | 0.0252 % of ANNNNAAN 8-mers
AATTAAAC | 0.14 % of ANNNNAAN 8-mers
ATCTAAAA | 0.0564 % of ANNNNAAN 8-mers
ATTAAAAA | 0.172 % of ANNNNAAN 8-mers
AGAGTAAT | 0.0648 % of ANNNNAAN 8-mers
AACGGAAC | 0.0187 % of ANNNNAAN 8-mers
ACCGGAAC | 0.0137 % of ANNNNAAN 8-mers
AAGCAAAG | 0.0847 % of ANNNNAAN 8-mers

molecular target: T1, POU2 (OCT2 POU domain) (human, UniProt P09086 175-386); experiment: as above; conditions: protein: recombinant; dsDNA, one strand shown
T1 sequence: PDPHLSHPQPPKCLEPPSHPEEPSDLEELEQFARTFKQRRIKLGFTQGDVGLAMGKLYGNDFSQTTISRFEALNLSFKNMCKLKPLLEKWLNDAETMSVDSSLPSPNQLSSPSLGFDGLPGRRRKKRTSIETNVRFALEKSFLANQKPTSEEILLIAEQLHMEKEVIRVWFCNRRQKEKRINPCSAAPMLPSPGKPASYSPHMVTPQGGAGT
Procedure, shortened: as §1

Sequence | binding signal
ACTTGAAC | 0.0207 % of ANNNNAAN 8-mers
AGAGCAAG | 0.0213 % of ANNNNAAN 8-mers
ACAGAAAG | 0.0236 % of ANNNNAAN 8-mers
ACCAAAAC | 0.0242 % of ANNNNAAN 8-mers
AAGGCAAG | 0.038 % of ANNNNAAN 8-mers
AGTACAAT | 0.0426 % of ANNNNAAN 8-mers
AGGTTAAA | 0.0731 % of ANNNNAAN 8-mers
ATGTCAAT | 0.0869 % of ANNNNAAN 8-mers
AATGAAAG | 0.088 % of ANNNNAAN 8-mers
AGAACAAG | 0.0334 % of ANNNNAAN 8-mers
ACATAAAC | 0.106 % of ANNNNAAN 8-mers
ACGACAAA | 0.0299 % of ANNNNAAN 8-mers
ACCGTAAG | 0.0155 % of ANNNNAAN 8-mers
AGAGAAAA | 0.065 % of ANNNNAAN 8-mers
ATGCGAAA | 0.0926 % of ANNNNAAN 8-mers
ATCAGAAG | 0.0363 % of ANNNNAAN 8-mers
ACCCTAAT | 0.0518 % of ANNNNAAN 8-mers
AACACAAC | 0.019 % of ANNNNAAN 8-mers
ACCTAAAA | 0.0311 % of ANNNNAAN 8-mers
ATACTAAG | 0.0518 % of ANNNNAAN 8-mers

Sequence | binding signal
ATCTAAAT | 0.227 % of ANNNNAAN 8-mers
AGCAAAAT | 0.0702 % of ANNNNAAN 8-mers
AGGAAAAG | 0.08 % of ANNNNAAN 8-mers
ACTAGAAG | 0.0316 % of ANNNNAAN 8-mers
AAATCAAG | 0.0926 % of ANNNNAAN 8-mers
AATTTAAA | 0.793 % of ANNNNAAN 8-mers
ATGCAAAC | 0.445 % of ANNNNAAN 8-mers
AGTCTAAC | 0.0207 % of ANNNNAAN 8-mers
AACCAAAG | 0.038 % of ANNNNAAN 8-mers
ATCGGAAT | 0.0869 % of ANNNNAAN 8-mers
AGCCAAAG | 0.0219 % of ANNNNAAN 8-mers
ATACCAAG | 0.0334 % of ANNNNAAN 8-mers
AATTAAAC | 0.194 % of ANNNNAAN 8-mers
ATCTAAAA | 0.0524 % of ANNNNAAN 8-mers
ATTAAAAA | 0.219 % of ANNNNAAN 8-mers
AGAGTAAT | 0.0777 % of ANNNNAAN 8-mers
AACGGAAC | 0.0201 % of ANNNNAAN 8-mers
ACCGGAAC | 0.0138 % of ANNNNAAN 8-mers
AAGCAAAG | 0.0501 % of ANNNNAAN 8-mers
